A selection: hits, their analogues and other compounds. The true share with any hit is near 9.5%.
ALDH1A1 inh – qHTS Assay for Inhibitors of Aldehyde Dehydrogenase 1 (ALDH1A1); Purified ALDH1A1, NADH fluorescence, propionaldehyde substrate; Potency, µM (series often up to 75.3 µM), for inactives: top-dose activity, negative = inhibition, usual class: inhibitors; Aldehyde dehydrogenase 1A1 (Homo sapiens), P00352; 220,000 compounds, 7.3% hits; active = well fitted inhibition curve with a large enough effect, not every such curve was filed as active; inconclusive = small, poorly fitted or top-dose-only effect, or another doubt; inactive = no such curve, though single readings can be large or run the other way;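 also: plate controls were no enzyme wells and a reference inhibitor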
Target sequence (P00352 whole entry, looked up): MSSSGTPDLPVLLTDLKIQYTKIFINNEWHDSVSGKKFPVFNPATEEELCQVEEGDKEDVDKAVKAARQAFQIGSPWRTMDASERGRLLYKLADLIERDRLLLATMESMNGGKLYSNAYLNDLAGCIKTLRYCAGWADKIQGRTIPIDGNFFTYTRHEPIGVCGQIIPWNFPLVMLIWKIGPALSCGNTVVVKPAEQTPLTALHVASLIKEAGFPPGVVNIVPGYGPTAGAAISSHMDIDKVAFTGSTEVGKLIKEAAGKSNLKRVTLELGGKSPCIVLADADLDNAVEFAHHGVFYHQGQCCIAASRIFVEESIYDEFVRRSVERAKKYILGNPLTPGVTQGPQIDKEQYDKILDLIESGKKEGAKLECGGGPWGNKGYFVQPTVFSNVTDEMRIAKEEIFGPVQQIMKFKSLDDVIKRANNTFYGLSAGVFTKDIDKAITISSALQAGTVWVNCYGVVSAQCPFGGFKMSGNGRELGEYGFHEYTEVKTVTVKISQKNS
Tau fibril FP – qHTS for Inhibitors of Tau Fibril Formation, Fluorescence Polarization. K18 P301L tau heparin fibrillization, Alexa594 FP, 6 h. Potency, µM (top dose mostly 57.7 µM), inactives show top-dose activity, negative = inhibition, actives largely listed as inhibitors. 280,000 compounds, 0.39% hits. Microtubule-associated protein tau (Homo sapiens), P10636; also: nearly all actives have a fitted effect of over 55% in size
Target sequence (P10636 561-689 P618L limits assumed): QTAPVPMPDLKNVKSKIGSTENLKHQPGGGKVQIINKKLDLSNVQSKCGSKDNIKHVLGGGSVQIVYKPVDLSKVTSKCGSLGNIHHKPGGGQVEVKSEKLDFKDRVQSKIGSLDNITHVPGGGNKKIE
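Human tau K18 […] P301L fragment, 15 uM unlabeled plus 0.24 uM Alexa 594-labeled tau (final), with compound and 20 uM heparin in 100 mM sodium acetate pH 7; 6 hr at 37 C, then Alexa 594 FP read.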
Tau fibril ThT – qHTS for Inhibitors of Tau Fibril Formation, Thioflavin T Binding. 270,000 compounds, 2.1% hits. recombinant tau K18 P301L, heparin-induced fibrillization, ThT fluorescence. Potency, µM (series often up to 57.4 µM), for inactives: top-dose activity, negative = inhibition, hits mostly inhibitors; also: nearly all actives have a fitted effect of over 55% in size
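Heparin-induced fibrillization of the P301L-mutant K18 repeat-domain fragment of human tau was followed by ThT binding in quantitative high-throughput format.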
HPGD inh – qHTS Assay for Inhibitors of HPGD (15-Hydroxyprostaglandin Dehydrogenase); purified HPGD, NADH fluorescence kinetic, PGE2 substrate; 15-hydroxyprostaglandin dehydrogenase [NAD(+)] (Homo sapiens), P15428; Potency, µM, for inactives: at the top dose activity change, negative = inhibition, hits mostly inhibitors; 150,000 compounds, 4.3% hits; active = well fitted inhibition curve with a large enough effect, not every such curve was filed as active; inconclusive = small, poorly fitted or top-dose-only effect, or another doubt; inactive = no such curve, though single readings can be large or run the other way
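NADH formation kinetics: reaction with 30 uM PGE2 and 1 mM NAD+ (final), 20 nM enzyme, Tris-HCl pH 8 with Tween 20, after 15 min compound preincubation at room temperature. Fluorescence change, last versus first of five reads.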
NPSR antagonist – qHTS Assay for Antagonists of the Neuropeptide S Receptor: cAMP Signal Transduction | Q6W5P4 | CHO-NPSR cells, cAMP TR-FRET, antagonist mode | Potency, µM (highest dose often 38.3 µM), inactives show top-dose activity change, negative = inhibition, usual class: inhibitors | 220,000 compounds, 1% hits | AID 1461, 2008; also: nearly all actives have a fitted effect of over 50% in size
Tau fluor counter – Counterscreen qHTS for Inhibitors of Tau Fibril Formation, Fluorescence Polarization. tau K18 P301L (four-repeat tau fragment) Alexa594 fluorescence, heparin fibrillization. Potency, µM (doses to about 57.7 µM), without a hit: at the highest dose activity change, negative = decrease. 280,000 compounds, 0.93% hits; also: nearly all actives have a fitted effect of over 55% in size
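Human K18 P301L tau (15 uM unlabeled plus 0.24 uM Alexa 594-labeled, final) in 100 mM sodium acetate pH 7 was mixed with compound and 20 uM heparin and incubated 6 hr at 37 C.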
The depositor's hits bear a star; ? = inconclusive; nt = not tested or not shown; [ ] = another dose, or the depositor's remark. Unless noted, calls follow the shape of the dose curve; as a rule, active = well fitted curve in the direction sought with a large enough effect; inconclusive = small, poorly fitted or top-dose-only effect, or another doubt; inactive = no such curve, though single readings can be large; an effect the other way counts as inactive or inconclusive. Unless noted, % is scaled to controls: 0 for no effect and ±100 for the full control effect; potency is read from the fitted curve at half-maximal effect.

SMILES	ALDH1A1 inh	Tau fibril FP	Tau fibril ThT	HPGD inh	NPSR antagonist	Tau fluor counter
Cc1ccc2scc(N3CCN(c4ccc(F)cc4)CC3)c(=O)c2c1	nt	-6%	8.9µM*	nt	nt	-22%
NC(=O)CC[C@@H]1NC(=O)[C@H](CO)NC(=O)c2cc([N+](=O)[O-])cc(I)c2NCCCC[C@@H](C(N)=O)NC(=O)[C@H](Cc2ccc(O)cc2)NC1=O	-1%	-4%	?	-1%	10%	-25%
CC(C)(C)C(=O)Nc1nc2ccc(S(C)(=O)=O)cc2s1	?	8%	3%	nt	16%	-1%
COc1cccc(-c2csc(N3CCN(C(=O)Nc4ccc(F)cc4)CC3)n2)c1	?	7%	?	-6%	-28%	?
COCCN1C(=O)/C(=C/c2ccc(OCc3ccc(C(=O)O)cc3)c(OC)c2)SC1=Nc1ccccc1	1.1µM*	15%	?	-8%	13µM*	18%
C=CCN1C(=O)C2(C(C(=O)c3ccc(C)o3)=C(O)C(=O)N2CCCN2CCOCC2)c2ccccc21 (centres undefined)	21%	-1%	-5%	nt	2%[46.1 µM]	-7%
CCOC(=O)c1sc(S(C)=O)c2c1CCc1conc1-2 (centres undefined)	4.5µM*	?	?	nt	-2%	-16%
CCN1C(=O)N/C(=C/c2ccc(Sc3ccc(C)cc3)o2)C1=O	?	-3%	-6%	?	-3%[46.1 µM]	-10%
CCOC(=O)N1CCC(NC(=O)C2CCCN(S(C)(=O)=O)C2)CC1 (centres undefined)	3%	7%	-10%	2%	0%[46.1 µM]	-5%
CCCNC(=O)c1ccc(C2SCC(=O)N2CCc2ccccc2)cc1 (centres undefined)	-8%	1%	-2%	13µM*	-9%	5%
Cc1nc(Nc2ccc3c(c2)OCCO3)c2oc3ccccc3c2n1	?	?	?	?	-6%[46.1 µM]	?
CCCCN(Cc1ccccc1)S(=O)(=O)c1ccc2[nH]c(=O)oc2c1	5µM*	-21%	-1%	-10%	-16%[46.1 µM]	?
Cc1cc(O)c(C=O)c2c1C(=O)Oc1c(C)c(O)c3c(c1O2)C(O)OC3=O (centres undefined)	?	?	7.9µM*	10µM*	nt	?
CC1CCCC(NC(=O)COC(=O)c2cc(S(=O)(=O)N3CCCCC3)ccc2N2CCOCC2)C1C (centres undefined)	10µM*	0%	-15%	-8%	-19%[46.1 µM]	-11%
CC(C)(C)CC(=O)O/N=C(\N)c1ccncc1	6%	-1%	5%	nt	8%	5%
O=C(Cl)c1c(Cl)cccc1Cl	?	nt	nt	-7%	nt	nt
Oc1ccc(/C=N/Nc2nc(N3CCCC3)nc(N3CCCC3)n2)cc1O	13µM*	8%	?	nt	33%	?
COc1cc(C2c3cc4c(cc3C(OC3OC5COC(C)O[C@@H]5C(O)C3O)C3COC(=O)C23)OCO4)cc(OC)c1O (some centres undefined)	0%	6%	-1%	-4%	nt	3%
C/C=C/c1ccc(OCCCCOc2ccccc2F)c(OC)c1	?	6%	?	-17%	4%	-8%
N#Cc1c(NC(=S)NC(=O)Cc2cccs2)sc2c1CCCCC2	4µM*	-10%	-17%	-27%	-4%[46.1 µM]	?
C=CCn1c(SCc2csc(C)n2)nc2sc3c(c2c1=O)CCCC3	?	2%	?	-14%	?	-17%
CCOC(=O)C1CCN(C(c2cc3c(C)ccc(C)c3[nH]c2=O)c2nnnn2C2CCCCC2)CC1 (centres undefined)	?	9%	-18%	-26%	-22%[46.1 µM]	-9%
Cc1cc2c(N3CCCCC3C)ncnc2s1 (centres undefined)	2%	-10%	-17%	-9%	-5%[46.1 µM]	-15%
N#CCCN1CCN(C2=NC(=O)/C(=C\c3cccs3)S2)CC1	25µM*	2%	?	nt	-37%	-4%
S=C(N/N=C/c1cccs1)NC1CC2CCC1C2 (centres undefined)	18µM*	12%	-16%	nt	45%	?
SMILES	ALDH1A1 inh	Tau fibril FP	Tau fibril ThT	HPGD inh	NPSR antagonist	Tau fluor counter
CCc1ccc(/C=C\C(=O)N2CCc3ccccc3C2)cc1	1%	14%	-16%	11µM*	-28%[46.1 µM]	2%
CCC1CCCCN1CC(=O)c1c(C)[nH]c2ccccc12 (centres undefined)	-15%	-2%	-14%	-12%	-2%[46.1 µM]	-7%
O=C(/C=C/C=C/c1ccc2c(c1)OCO2)N1CCCCC1	?	1%	-15%	16µM*	nt	-7%
COC(=O)c1ccc(NC(=O)c2ccccc2)o1	-12%	2%	-7%	32µM*	-18%[46.1 µM]	-1%
CCOC(=O)c1c(-c2ccccc2)csc1/N=C/C1C(=O)CCCC1=O	3.5µM*	15%	?	-7%	6%	-14%
COc1ccc2nc(Nc3ccccc3OC)sc2c1	-5%	10%	13µM*	nt	-20%	?
Nc1oc2ccc(F)cc2c(=O)c1C=O	6%	0%	6%	-28%	19%	1%
COc1cccc(C(=O)Nc2ccc(S(=O)(=O)Nc3onc(C)c3C)cc2)c1	15%	2%	0%	35µM*	-8%[46.1 µM]	-7%
CCOc1ccc(CC(=O)NC2CC(=O)N(c3ccc4c(c3)OCCO4)C2)cc1 (centres undefined)	nt	5%	4%	nt	nt	12%
O=C(COC(=O)c1ccccc1OCc1ccc(Cl)cc1)NC1CC1	-3%	-5%	0%	-10%	?	-4%
CCOC(=O)CCCNC(=O)N1CCc2nc(-c3ccc(OC)cc3C)c3c(c2C1)CO[C@@H](c1ccccc1)C3	?	4%[11.6 µM]	-2%[11.5 µM]	-4%	nt	-4%[11.6 µM]
CCN(CC)CCCCn1c(-c2ccccc2)nc2c(NCCOC)nc(C)nc21	?	6%	4%	?	nt	5%
CCCS(=O)(=O)c1nc(S(=O)(=O)c2ccc(C)cc2)c(N2CCCC2)s1	7.9µM*	0%	-16%	-17%	-11%[46.1 µM]	-8%
CC(=O)N1CCC[C@@]2(CCN(C(=O)Nc3cccc(C#N)c3)C2)C1	16%	nt	nt	-1%	nt	nt
O=C(NC1CCCCC1)c1cc([N+](=O)[O-])ccc1N1CCCCC1	13µM*	-7%	-16%	-7%	-11%[46.1 µM]	-13%

Screening results: PubChem, National Center for Advancing Translational Sciences (NCATS)
